HT1080-NT tox = kills 2HG-producing HT-1080-NT fibrosarcoma cells. HT-1080-NT fibrosarcoma viability, CellTiter-Glo ATP luminescence, 48 h. AID 686970. Potency, µM (series often up to 46.1 µM), actives largely listed as cytotoxic. 360,000 compounds, 1.6% hits;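 also: NT is the 2HG producing partner of a matched IDH1 knockdown line; nearly all actives have a fitted effect of over 55% in size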
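Viability by CellTiter-Glo luminescence after 48 h compound exposure at 37C of HT-1080-NT cells (750/well, RPMI, 5% FBS). % activity scaled between DMSO wells and medium-only wells, then curve-fitted and categorized by curve class.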
KB-V1 MDR tox = kills drug-selected multidrug resistant KB-V1 cells; KB-V1 MDR cells viability, CellTiter-Glo, 72 h; Potency, µM (doses to about 46.1 µM), hits mostly cytotoxic; AID 1347076; 400,000 compounds, 3.4% hits; also: nearly all actives have a fitted effect of over 60% in size
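KB-V1 MDR subline cells in DMEM (phenol-red free, 10% FBS) exposed to compounds in qHTS concentration series for 72 h at 37 degrees C. Viability read by CellTiter-Glo luminescence; concentration-effect curves fitted after normalization and correction.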
ATXN2 expr inh = ATXN2 expression inhibition. AID 1745845. Potency, µM (series often up to 57 µM), most hits filed as inhibitors. HEK-293 ATXN2-luciferase reporter, luminescence, 24 h. 360,000 compounds, 0.72% hits; also: nearly all actives have a fitted effect of over 55% in size
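qHTS (up to 57 uM final) was run with 24 h compound exposure of reporter cells at 37 °C. Each well was multiplexed: SteadyGlo luminescence measured ATXN2-luciferase expression after a fluorogenic Gly-Phe-AFC viability readout (25 uM final).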
S2 tox = cell viability loss in ATXN counter-screen; Potency, µM (titrated, usually from 56.7 µM), usual class: cytotoxic; AID 651635; 400,000 compounds, 0.49% hits; S2 cells (HEK-293 line with an ATXN2-luciferase reporter) viability, CellTiter-Fluor protease fluorescence, 24 h; also: nearly all actives have a fitted effect of over 40% in size
KB-3-1 tox = kills parental KB-3-1 adenocarcinoma cells | 400,000 compounds, 1.4% hits | Potency, µM (doses to about 46.1 µM), usual class: cytotoxic | KB-3-1 viability, CellTiter-Glo ATP luminescence, 72 h; also: nearly all actives have a fitted effect of over 60% in size
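Parental KB-3-1 viability, qHTS format: 72 h compound exposure, 37 °C; CellTiter-Glo; media-only wells and DMSO plates as controls; concentration-effect fits on corrected data.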
HT1080 IDH1KD tx = HT-1080 IDH1 knockdown cell toxicity (counter line); Potency, µM (series often up to 46.1 µM), hits mostly cytotoxic; 360,000 compounds, 2% hits; HT-1080 IDH1 knockdown viability, ATP luminescence, 48 h; AID 686971
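IDH1KD HT-1080 cells, 750/well, RPMI + 5% FBS; compound pinned after 2 h settling; 48 h, 37 °C; CellTiter-Glo luminescence; % activity normalised to DMSO and no-cell wells; curves fitted, classed by r2 and efficacy.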
Hits are given with their value; i = inactive; ? = inconclusive; nt = no result given; ! = a repeat was not active; [ ] = remark or other dose. Compounds with a hit are over-represented: about 6.2% of the library has one in this group of screens. Calls follow the shape of the dose curve; as a rule, active = well fitted curve in the direction sought with a large enough effect; inconclusive = small, poorly fitted or top-dose-only effect, or another doubt; inactive = no such curve, though single readings can be large; an effect the other way counts as inactive or inconclusive.

SMILES	HT1080-NT tox	KB-V1 MDR tox	ATXN2 expr inh	S2 tox	KB-3-1 tox	HT1080 IDH1KD tx
CN1CC2=Cc3ccccc3OC23Oc2ccccc2C=C3C1	16µM	?	i	?	?	?
O=C(NCCc1nnc2n1CCN(Cc1ccc(F)cc1)CC2)c1ccc(F)cc1	nt	nt	nt	i	nt	nt
CN(CC(=O)Nc1ccc(F)cc1)C(=O)COc1ccccc1Cc1ccccc1	i	18µM	i	i	?	i
O=C1c2cc(Cl)ccc2-c2c(O)cc(Cl)cc21	9.2µM	?	?	i	?	23µM
Cc1ccc(C(C)C)c(OCc2nn(CC(=O)c3ccc(Cl)cc3)c3[n+]2CCCCC3)c1	?	i	?	?	?	18µM
CCOc1cc(CNc2ccc(O)cc2)ccc1OCc1ccc(Cl)cc1Cl	i	?	i	i	i	i
COc1ccc(CC(N)c2csc(NC(=O)c3ccc(F)cc3)n2)cc1 (stereo not drawn)	21µM	i	i	i	i	?
Cc1cc(COc2ccccc2OCc2cc(C)no2)on1	i	11.6µM	i	i	i	i
COc1ccc(Nc2nnc(SCC(=O)/C=C3/N(C)c4ccccc4C3(C)C)s2)cc1	i	2.6µM	?	?	?	?
CN1[C@@H]2CCC[C@@H]1CC(NC(=O)c1nn(C)c3ccccc13)C2 (stereo partly drawn)	nt	nt	i	i	nt	nt
COc1cc(C(=O)COC(=O)c2c(C)noc2C)cc(OC)c1OC	i	i	nt	i	i	i
N#Cc1ccccc1NC(=O)CSc1nnc(-c2ccccc2)n1-c1ccccc1	i	14.6µM	i	i	?	i
CCN(CC)S(=O)(=O)c1cc(NC(=O)CNc2cccc(S(=O)(=O)N3CCOCC3)c2)ccc1C	6.51µM	i	i	i	8.2µM	18.4µM
CN1CCN(S(=O)(=O)c2ccc(-c3ccccc3)cc2)CC1	i	i	i	i	i	i
COc1ccc(Br)cc1/C=N/NC(=O)c1cc(OC)c(OC)c(OC)c1	?	i	i	i	i	16µM
CC(=O)c1c(C)[nH]c(C(=O)CSc2nnc(-c3ccco3)n2Cc2ccccc2)c1C	i	18µM	i	i	i	i
Cc1cc2cc(CCNC(=O)c3ccc(C)c([N+](=O)[O-])c3)c(=O)[nH]c2cc1C	i	6.51µM	i	?	i	i
COc1ccc(S(=O)(=O)Nc2ccc(F)c(F)c2)cc1Cl	?	i	i	i	i	?
Oc1c(Cl)cc(CN2CCOCC2)c2cccnc12	7.31µM	i	nt	?	?	5.8µM
CN(C)c1ccc(-c2noc(C3CCN(S(=O)(=O)c4cccc(Cl)c4)CC3)n2)cc1	i	6.51µM	i	i	16.4µM	i
CCOC(=O)c1cc(C)nnc1C(=O)OCC	i	i	nt	i	?	i
C[C@H]1[C@@H](O)[C@@H](C)\C=C/C=C\C=C/C=C\C=C/C=C\C=C/[C@@H](O[C@H]2O[C@@H](C)[C@@H](O)[C@@H](N)[C@@H]2O)C[C@@H]2O[C@](O)(C[C@@H](O)C[C@@H](O)[C@@H](O)CC[C@@H](O)C[C@@H](O)CC(=O)O[C@H]1C)C[C@@H](O)[C@H]2C(=O)O (stereo in doubt)	nt	nt	nt	i	nt	nt
CCn1c(=O)c2cc(C(=O)N(CC(C)C)CC(C)C)sc2c2ccccc21	nt	?	i	i	i	nt
COc1ccc(C(=O)NC(=C(Cl)Cl)S(=O)(=O)c2ccc(C)cc2)cc1	?	?	?	i	?	?
Cc1cc[n+](CC(=O)c2ccc(NC(=O)c3ccccc3)cc2)c2ccccc12	?	i	i	?	10µM	i
SMILES	HT1080-NT tox	KB-V1 MDR tox	ATXN2 expr inh	S2 tox	KB-3-1 tox	HT1080 IDH1KD tx
CN(C)CC1CCCCC1OC(=O)c1ccc(Cl)cc1 (stereo not drawn)	i	?	i	i	i	i
COc1ccc(/C=N/Nc2nc(-c3cccc(S(=O)(=O)N4CCCC4)c3)cs2)cc1OC	i	i	i	?	i	i
O=C(Nc1cc(C(F)(F)F)ccc1Cl)c1ccncc1	?	i	i	i	i	i
Cc1cc2c(n1-c1ccc(C(N)=O)cc1)CC(C)(C)CC2=O	i	i	i	i	i	i
CN(C)CCOC1c2ccccc2CCc2ccc3ccccc3c21 (stereo not drawn)	21µM	?	i	?	i	16µM
O=C(Nc1ccc(Nc2ccccc2)cc1)c1ccc(Br)o1	i	13µM	i	i	?	?
COc1cc(NC(=O)c2cnc(NCc3ccccc3)nc2C)cc(OC)c1OC	?	10µM	i	i	?	?
CCOc1ccc(CCNC(=O)c2[nH]c3cc(OC)ccc3c2Sc2ccccc2)cc1OCC	nt	i	i	i	i	nt
Cc1ccc2nc(N(CCCN(C)C)C(=O)CS(=O)(=O)c3ccccc3)sc2c1	i	i	i	i	i	i
O=C1[C@@H](Oc2ccccc2)[C@@H](c2ccccc2)N1c1cccnc1	i	i	i	?	i	i
CC(C)NCC(O)Cn1c2c(c3ccccc31)CCc1c-2cnn1-c1ccccc1 (stereo not drawn)	?	21µM	?	nt	16µM	i[9.24 µM]
COc1cccc2c1C(=O)c1c(O)c3c(c(O)c1C2=O)C[C@](O)(C(C)=O)C[C@H]3O[C@@H]1C[C@@H](N)[C@@H](O)[C@@H](C)O1	0.65µM	i	?	?	?	0.41µM
O=C(Nc1nc2ccccc2s1)c1cccc(S(=O)(=O)N2CCc3ccccc32)c1	?	?	i	i	?	i
O=C1NC(=O)c2cc(Br)cc3cccc1c23	i	?	i	i	i	?
Cc1cc(C)cc(N(CCC(=O)Nc2nnc(C3CC3)s2)S(=O)(=O)c2ccc(Cl)cc2)c1	i	8.2µM	i	i	?	?
Cc1ccc(N(CC(=O)NCCc2ccc(F)cc2)S(=O)(=O)c2ccc(Cl)c([N+](=O)[O-])c2)c(C)c1	?	i	?	?	?	21µM
CN(C)C(=S)N=c1ssc(=S)n1Cc1ccccc1	5.8µM	?	i	?	?	8.2µM
Cc1cccc(CS(=O)(=O)Cc2ccc(C(=O)NCc3ccc(F)cc3)o2)c1	nt	i	nt	nt	i	nt
